# Results: PubChem BioAssay AID434955 (Southern Research Specialized Biocontainment Screening …, 2010)
# “And” between values parts separate entries of the source, which are not always exact repeats. Identical values can stand only once. Hit rate of the full screen: of about 330,000 compounds, about 880 (0.27%) were called active. Roughly 1% stayed inconclusive and do not appear here. No rule for the calls is given here. Not all results are given here.
# Assay: beta-lactam sensitization of Mtb H37Rv, H37Rv (AID 434955);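 also: growth measured after seven days incubation then overnight dye step; 0% = bacteria only wells and 100% = bacteria with antibiotic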
# Settings: M. tuberculosis H37Rv growth with meropenem, percent inhibition, at 25 µM
# [1] = measured here: primary screen without meropenem
Compound,inhibition (stronger effect = higher value),inhibition [1]
O=C(CCc1nc(-c2ccccc2)no1)Nc1cccc(C(=O)NC2CC2)c1,1.26% (inactive),4.5%
COc1ccc(/C=N/n2c(C)cc(C)cc2=O)cc1,3.19% (inactive),-1.76%
COC(=O)c1ccc(NS(=O)(=O)c2cc3c4c(c2)C(C)C(=O)N4CCC3)cc1 (stereo not given),-8.75% (inactive),-4.77%
CCC1CO/C(=C(\C(=C(Cl)Cl)N2CCOCC2)[N+](=O)[O-])N1 (stereo not given),-17.5% (inactive),-10.3%
CCOC(=O)N1CCN(C(=O)C2CCN(S(C)(=O)=O)CC2)CC1,2.13% (inactive),-5.28%
O=c1[nH]c(=O)n(Cc2ccco2)c2c1C(C(F)(F)F)(C(F)(F)F)N=C(c1ccco1)N2,-12.9% (inactive),-21.1%
O=c1c2ccccc2ncn1CCCCOc1ccccc1F,-1.85% (inactive),11.4%
Cn1nc(C(F)(F)F)cc1C(=O)O,-2.73% (inactive),4.91%
O=C1CC2(CCCC2)Oc2ccc(Cl)cc21,-2.7% (inactive),-12.8%
COc1ccc(C2C(C(C)=O)=C(O)C(=O)N2c2nccs2)cc1 (stereo not given),-8% (inactive),-1.43%
NC(=O)COC(=O)c1sc2cc(F)ccc2c1Cl,40.4% (inactive),37.9%
O=C(NC(Cc1ccccc1)C(=O)O)/C(=C\c1ccccc1)NC(=O)c1ccco1 (stereo not given),-13.2% (inactive),-12.5%
CN1CCc2nc(SC(C(=O)O)c3ccccc3)c(C#N)c(-c3cccs3)c2C1 (stereo not given),-5.45% (inactive),-0.72%
CCOc1cc(C)ccc1OCc1nnc(SCC(=O)Nc2cccc(C(=O)O)c2)n1-c1ccccc1,-1.64% (inactive),-0.86%
CCOC(=O)c1ccc(NC(=O)C2CC(=O)N(c3ccc4c(c3)OCCO4)C2)cc1 (stereo not given),-4.22% (inactive),4.56%
O=C(c1ccc(F)cc1)n1c(=S)nc2ccccn21,-3.39% (inactive),-1.53%
CN1CCN(NC(=O)Nc2ccc(Br)cc2)CC1,5.75% (inactive),6.69%
CC(=O)C1=C(C)NC(=O)NC1c1ccc2c(c1)OCO2 (stereo not given),-1.59% (inactive),7.05%
COc1ccc(NC2CCCN(C(=O)c3ccncc3)C2)cc1 (stereo not given),-5.62% (inactive),1.6%
Cc1cc(C)cc(N(CCC#N)C(=O)CN2C(=O)NC3(CCCC3)C2=O)c1,-5.09% (inactive),-6.67%

Compound,inhibition (stronger effect = higher value),inhibition [1]
CC(C)N1CCC(NC(=O)Nc2ccccc2)CC1,-9.18% (inactive),-1.81%
Cc1ccc(NS(=O)(=O)c2ccc(-c3coc(C)n3)cc2)c(C)c1,-2.05% (inactive),3.59%
COc1ccc(C(=O)NC(C)Cn2nc(C)cc2C)cc1OC1CCN(C(C)=O)CC1 (stereo not given),-1.95% (inactive),-5.6%
COCCCNC(=O)Cc1ccc(-n2c(C)nc3cccnc32)cc1,-2.02% (inactive),-1.03%
O=C(NCCC1=CCCCC1)c1ccc(-n2cncn2)cc1,3.02% (inactive),10.8%
CC1CCN(S(=O)(=O)c2ccc(NC(=O)C3CC(=O)N(c4ccccc4)C3)cc2)CC1 (stereo not given),1.58% (inactive),6.16%
COc1ccc(OC)c(NC(=O)c2cccc(S(=O)(=O)N3CCN(C(C)=O)CC3)c2)c1,1.25% (inactive),1.6%
CCc1nn(CCCN2CCN(c3cccc(Cl)c3)CC2)c(=O)n1CCOc1ccccc1,-2.61% (inactive) and 5.29% (inactive),51.1% and 50%
COc1ccc(C)c(Cn2c(-c3nonc3N)nc3ccccc32)c1,-3.23% (inactive),-5.86%
C=CCSc1ccc(S(=O)(=O)N2CCN(C)CC2)cn1,-0.58% (inactive),5.36%
Cc1ccc(C(=O)NN(CCC#N)C2=NS(=O)(=O)c3ccccc32)cc1,-5.01% (inactive),-4.15%
CC(NC(=S)NC1CCCCC1)C(c1ccccc1)N1CCOCC1 (stereo not given),-1.18% (inactive),-9.18%
COC(=O)N/N=C/c1c[n+]([O-])c2ccccc2[n+]1[O-],99.7% (inactive),100%
Nn1c(SCC(=O)NC2CCCc3ccccc32)nnc1C1CC1 (stereo not given),-6.27% (inactive),-8.89%
Cn1nnnc1-c1cc(Cl)cc(Cl)c1,-6.9% (inactive),-5.1%
FC(F)(F)COc1nc(N2CCCCC2)nc(N2CCNCC2)n1,-3.65% (inactive),-3.73%
Cc1ccc(S(=O)(=O)N(C)c2ccc(OCC(=O)OCc3ccc(C#N)cc3)cc2)cc1,94.4% (inactive),93.2%
O=C(c1cc(-c2ccc(Cl)cc2)on1)N1CCN(c2ccccc2)CC1,4.32% (inactive),0.26%
Nc1c(N(CCO)C(=O)C2CCCCC2)c(=O)[nH]c(=O)n1Cc1ccccc1,1.76% (inactive),-2.9%
Cc1ccc(N2CC(C(=O)Nc3cc(Cl)ccc3-n3cncn3)CC2=O)cc1 (stereo not given),-7.41% (inactive),3.62%
